From PubChem BioAssay (Tox21) come the findings set out here.

The structures appear in SMILES notation. Where “and” joins values, the source holds several entries; their conditions need not be identical. Equal values may be shown once. Records with an inconclusive call do not appear. Entries that show only a call come without a potency. The source holds several records for some structures; these can differ, active in one and inactive in another. Calls of active or inactive are those of the source. Calls follow the shape of the dose curve; as a rule, active = well fitted cell-killing curve with a large enough effect in the repeat runs; inconclusive = weak or mixed curves, or effect the other way; inactive = flat fitted curve, though single readings scatter.
Potency is read from the fitted curve at half-maximal effect.

A short description of this assay: qHTS RealTime-Glo MT Cell Viability Assay in HEK293 cells - 8 hour (AID 1224887). Also: nearly all actives have a fitted effect of over 50% in size. As to conditions: RealTime-Glo luminescence; series mostly up to 76.8 µM. Put shortly: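 Real-time viability in HEK293: signal arises when living cells convert a prosubstrate for NanoLuc in the medium, so luminescence tracks viable cell number. Compound (23 nL, DMSO) added 5 h post-seeding; kinetic reads at 0–40 h, 37 C.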
For `CC(C)(C)NCC(O)c1cc(O)cc(O)c1` (centres undefined), the Potency result is “inactive”. To `C#CC(C)(CC)OC(=O)c1ccccc1C(=O)O` (centres undefined) belongs “inactive”; to `CC(C)(C)NCC(O)COc1ccccc1OCC1CCCO1` (centres undefined), “inactive”; to `COc1ccc(Cc2cnc(N)nc2N)cc1OC`, “inactive”. To `C=CS(=O)(=O)O` belongs “inactive”; to `CC(=O)C1=C(C)[C@@H]2C[C@@]3(C1)[C@H](C)CC[C@H]3C2(C)C`, “inactive”. To `O=S(=O)(O)c1ccc2nc(-c3ccccc3)[nH]c2c1` belongs “inactive”; to `Cc1scc2c1N(C(=O)CN1CCN(C)CC1)c1ccccc1NC2=O`, “inactive”; to `COC(c1ccccc1)(c1ccccc1)[C@H](Oc1nc(C)cc(C)n1)C(=O)O`, “inactive”. With `OCCN1CCNCC1`, the Potency result was “inactive”.

Regarding `C1COC(NC(C2CC2)C2CC2)=N1`, the Potency result is “inactive”.

For the molecule `Cc1cc(OCCOCC[N+](C)(C)Cc2ccccc2)ccc1C(C)(C)CC(C)(C)C`, the Potency was 48.7 µM (active) and 23.9 µM (active). Next, `CC(=O)CC(=O)Nc1ccc2[nH]c(=O)[nH]c2c1`: “inactive”; `CCN(CC)C(=O)Nc1ccc(OCC(O)CNC(C)(C)C)c(C(C)=O)c1` (centres undefined): “inactive”; `CN1C(=O)c2ccc([N+](=O)[O-])cc2C1=O`: “inactive”. As to `CC(C)(C)c1ccccc1`, the Potency result was “inactive”.

As to `Nc1nc2ccccc2[nH]1`, the Potency result was “inactive”. Next, `c1ccc2c(c1)CCCC2C1=NCCN1` (centres undefined): “inactive”; `O=C(Cl)c1cccc(C(=O)Cl)c1`: “inactive”; `CCc1cc(C(C)(C)C)c(O)c(C(C)(C)C)c1`: “inactive”. To `CC[C@@H](N)CO` belongs “inactive”; to `Cc1ccc(-c2cc(C(F)(F)F)nn2-c2ccc(S(N)(=O)=O)cc2)cc1`, 43.5 µM (active) and 30.9 µM (active) and inactive. To `CCCCCCCCCCCCCC[P+](CCCC)(CCCC)CCCC` belongs 24.4 µM (active) and 19.5 µM (active); to `CCC(CO)(CO)COCC(CC)(CO)CO`, “inactive”. As to `O=C(O)Cn1cnnn1`, the Potency result was “inactive”. Next, `Oc1ccc(Cl)cc1Cc1cc(Cl)ccc1O`: 25 µM (active) and inactive. Next, `c1cnc2cc3c(cc2n1)C1CNCC3C1`: “inactive”; `C=C(C)C(=O)O`: “inactive”; `CCN(CC)CCOc1ccc(/C(=C(\Cl)c2ccccc2)c2ccccc2)cc1`: 12.6 µM (active) and 21.3 µM (active). To `NCCCCCC(=O)O` belongs “inactive”. As for `CC(C)CCOC(=O)c1ccc(N(C)C)cc1`, the Potency entry was “inactive”. Turning to `CCN(CC)c1ccc2c(C)cc(=O)oc2c1`, the Potency entry was “inactive”.

Turning to `CCCNC(C)C(=O)Nc1ccccc1C` (centres undefined), the Potency result was “inactive”.

Turning to `CCOC(=O)C(C)C(C)=O` (centres undefined), the Potency result is “inactive”.
